# Test results reported in PubChem BioAssay (Tox21).
# A number with no mark means an inactive call. Inconclusive results are not listed. Entries that show only a call come without a potency. Active and inactive are the calls of the source. Unless noted, the call rests on the fitted dose curve.
# Assays:
# [1] = Nuclear factor erythroid 2-related factor 2/antioxidant responsive element (Nrf2/ARE) small molecule agonists: qHTS cell viability counter screen in human keratinocytes (AID 1919968; active means well fitted curve in the direction sought with a large enough effect in the repeat runs; an effect the other way counts as inactive or inconclusive; further: nearly all actives have a fitted effect of over 55% in size; further: potency means the concentration at half of the fitted maximal effect)
# Summary of the method: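 KeratinoSens cells (HaCaT keratinocytes stably carrying an ARE-luciferase reporter) were seeded at 1,500 cells/well and rested 5 h at 37 C/5% CO2. They were then exposed to compounds in DMSO for 23 h. Viability was read by CellTiter-Fluor fluorescence after 1 h.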
# [2] = Nuclear factor erythroid 2-related factor 2/antioxidant responsive element (Nrf2/ARE) small molecule agonists: luciferase reporter gene qHTS assay in human keratinocytes (AID 1919969); further: nearly all actives have a fitted effect of over 35% in size; further: potency means the concentration at half of the fitted maximal effect
# [3] = target: Gonadotropin-releasing hormone receptor (Homo sapiens) (UniProt P30968); experiment: Human gonadotropin-releasing hormone receptor (GnRHR) small molecule agonists, calcium flux assay in GnRHR-HEK293 cells (AID 1920063); further: nearly all actives have a fitted effect of over 35% in size; further: potency means the concentration at half of the fitted maximal effect
# Sequence of Gonadotropin-releasing hormone receptor (Homo sapiens) (P30968 whole entry, looked up): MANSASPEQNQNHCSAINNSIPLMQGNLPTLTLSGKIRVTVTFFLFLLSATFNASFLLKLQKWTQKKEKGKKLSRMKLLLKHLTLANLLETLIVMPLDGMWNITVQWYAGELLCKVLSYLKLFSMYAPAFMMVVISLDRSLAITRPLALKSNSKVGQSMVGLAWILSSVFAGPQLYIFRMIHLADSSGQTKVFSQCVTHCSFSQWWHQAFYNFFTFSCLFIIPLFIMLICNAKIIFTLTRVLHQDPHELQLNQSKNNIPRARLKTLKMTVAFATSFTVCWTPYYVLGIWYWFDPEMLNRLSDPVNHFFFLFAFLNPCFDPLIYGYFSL
# Summary of the method: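 HEK293 cells stably expressing human GnRHR were plated 18 h at 37 °C, loaded with calcium dye 1 h at 37 °C, then given compound in agonist mode; fluorescence (Ex/Em 480/540) read kinetically for 3 min at 1 s intervals.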
# [4] = target: KiSS-1 receptor (Homo sapiens) (UniProt Q969F8); experiment: Human kisspeptin (KISS1R) small molecule agonists, calcium flux assay in KISS1R-HEK293 cells (AID 1920064; active means well fitted curve in the direction sought with a large enough effect in the repeat runs; an effect the other way counts as inactive or inconclusive)
# Sequence of KiSS-1 receptor (Homo sapiens) (Q969F8 whole entry, looked up): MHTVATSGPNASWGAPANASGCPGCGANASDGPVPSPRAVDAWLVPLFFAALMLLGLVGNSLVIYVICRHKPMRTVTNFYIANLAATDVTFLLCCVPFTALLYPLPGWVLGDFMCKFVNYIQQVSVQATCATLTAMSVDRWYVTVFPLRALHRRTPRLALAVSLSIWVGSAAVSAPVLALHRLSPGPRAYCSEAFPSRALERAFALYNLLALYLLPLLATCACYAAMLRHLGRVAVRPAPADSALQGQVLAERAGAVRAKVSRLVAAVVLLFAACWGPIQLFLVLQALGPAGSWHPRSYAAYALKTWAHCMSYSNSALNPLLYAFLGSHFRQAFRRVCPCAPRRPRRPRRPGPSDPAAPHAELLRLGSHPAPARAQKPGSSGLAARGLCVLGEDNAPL
# Summary of the method: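 HEK293 cells stably expressing human KISS1R were plated 18 h at 37 °C, loaded with calcium dye for 1 h at 37 °C, then given compound by pin tool. Fluorescence (Ex/Em 480/540) was read kinetically for 3 min.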
# [5] = G protein-coupled receptor (GPCR) small molecule agonists, calcium flux assay: HEK293 wild type cell line counter screen (AID 1920065)
# Summary of the method: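 Cells were plated and cultured 18 h at 37 C/5% CO2, then loaded with calcium dye for 1 h at 37 C. Compounds in DMSO were pin-transferred in agonist mode, and fluorescence (Ex/Em 480/540) was read kinetically for 3 min at 1 s intervals.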
# [6] = p53 small molecule agonists, cell-based qHTS assay with human liver microsomes: qHTS cell viability counter screen (AID 1963579); further: nearly all actives have a fitted effect of over 45% in size; further: potency means the concentration at half of the fitted maximal effect
# Summary of the method: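 In this multiplexed counter screen, the reporter plates were subsequently treated with CellTiter-Glo so that cell viability, reflected by luminescence, could be recorded for p53RE-bla cells dosed 16 h with compounds under microsomal activation (HLM and NADPH).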
# [7] = p53 small molecule agonists, cell-based qHTS assay: qHTS cell viability counter screen (AID 1963581); further: nearly all actives have a fitted effect of over 45% in size; further: potency means the concentration at half of the fitted maximal effect
# Summary of the method: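 p53RE-bla HCT-116 cells were exposed to compounds for 16 h at 37 C; after the beta-lactamase FRET read in the same wells, CellTiter-Glo was added and luminescence (intracellular ATP) read after 30 min at room temperature.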
# [8] = target: 5-hydroxytryptamine receptor 2A (Homo sapiens) (UniProt P28223); experiment: 5-hydroxytryptamine receptor 2A (HTR2A) small molecule agonists, cell-based qHTS assay (AID 1963587); further: nearly all actives have a fitted effect of over 30% in size; further: potency means the concentration at half of the fitted maximal effect
# Sequence of 5-hydroxytryptamine receptor 2A (Homo sapiens) (P28223 whole entry, looked up): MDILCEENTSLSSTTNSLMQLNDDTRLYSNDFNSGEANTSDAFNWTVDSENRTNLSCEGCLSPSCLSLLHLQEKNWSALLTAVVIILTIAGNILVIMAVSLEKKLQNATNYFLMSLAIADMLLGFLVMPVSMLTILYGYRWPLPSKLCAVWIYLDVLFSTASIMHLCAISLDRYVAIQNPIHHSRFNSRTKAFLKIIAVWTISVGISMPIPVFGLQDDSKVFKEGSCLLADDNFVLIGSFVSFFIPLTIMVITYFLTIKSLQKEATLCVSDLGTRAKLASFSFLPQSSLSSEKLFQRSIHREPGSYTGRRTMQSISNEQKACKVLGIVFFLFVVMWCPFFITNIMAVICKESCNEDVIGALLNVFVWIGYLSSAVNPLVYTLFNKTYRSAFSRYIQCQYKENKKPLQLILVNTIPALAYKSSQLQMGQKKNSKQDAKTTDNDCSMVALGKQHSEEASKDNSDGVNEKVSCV
# Summary of the method: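 HTR2A-CHO cells, plated 18 h at 37 C/5% CO2, dye-loaded 1 h at 37 C; compounds in DMSO added by pin tool (agonist mode). Intracellular calcium flux read as kinetic fluorescence on FDSS over 2 min at 1 s intervals.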
# [9] = target: Muscarinic acetylcholine receptor M1 (Homo sapiens) (UniProt P11229); experiment: Cholinergic receptor muscarinic 1 (CHRM1) small molecule antagonists, cell-based qHTS assay (AID 1963588); further: nearly all actives have a fitted effect of over 40% in size
# Sequence of Muscarinic acetylcholine receptor M1 (Homo sapiens) (P11229 whole entry, looked up): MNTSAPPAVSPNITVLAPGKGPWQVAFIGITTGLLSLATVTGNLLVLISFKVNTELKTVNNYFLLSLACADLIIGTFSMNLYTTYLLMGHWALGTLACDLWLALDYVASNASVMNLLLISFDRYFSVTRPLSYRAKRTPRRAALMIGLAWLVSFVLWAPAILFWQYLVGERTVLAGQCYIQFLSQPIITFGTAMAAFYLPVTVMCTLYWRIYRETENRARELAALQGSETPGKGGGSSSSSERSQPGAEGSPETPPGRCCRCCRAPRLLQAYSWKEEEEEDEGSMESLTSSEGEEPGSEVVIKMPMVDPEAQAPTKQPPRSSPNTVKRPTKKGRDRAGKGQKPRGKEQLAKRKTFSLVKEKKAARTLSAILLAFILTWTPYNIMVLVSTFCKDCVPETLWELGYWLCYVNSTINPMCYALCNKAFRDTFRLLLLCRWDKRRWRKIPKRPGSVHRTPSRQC
# Summary of the method: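 CHRM1-CHO calcium-flux assay, antagonist mode. Cells were seeded 18 h, dye-loaded 1 h at 37 C and given compound for 5 min at RT, then acetylcholine was added at 50nM. FDSS fluorescence was read 3 min; 15 concentrations, three runs.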
# [10] = target: Muscarinic acetylcholine receptor M1 (Homo sapiens) (UniProt P11229); experiment: Cholinergic receptor muscarinic 1 (CHRM1) small molecule agonists, cell-based qHTS assay (AID 1963589); further: nearly all actives have a fitted effect of over 35% in size
# Summary of the method: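 CHO cells stably expressing human CHRM1, seeded 18 h at 37 C/5% CO2, dye-loaded 1 h at 37 C, then given compound in agonist mode; intracellular calcium fluorescence read kinetically at 1 s intervals. Fifteen concentrations, three independent runs.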
# [11] = cAMP Responsive Elements (CRE) small molecule agonists, cell-based qHTS assay (AID 1963590)
# Summary of the method: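 CRE-bla HEK 293T cells in DMEM with 10% dialyzed FBS, NEAA, pyruvate and 25 mM HEPES were plated 18 h at 37 C/5% CO2, then exposed to compounds in DMSO for 3 h before LiveBLAzer B/G FRET substrate addition.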
# [12] = cAMP Responsive Elements (CRE) small molecule antagonists, cell-based qHTS assay (AID 1963591; active means well fitted inhibition curve with a large enough effect in the signal ratio in the repeat runs, not every such curve was filed as active; the % refers to the signal ratio)
# Summary of the method: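 CRE-bla HEK293T cells were plated 18 h at 37 °C/5% CO2, pinned with compound in DMSO, then stimulated with NKH477 at 0.25 uM final for 3 h. LiveBLAzer B/G FRET substrate was added and plates incubated 2 h at room temperature.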
# [13] = target: Beta-2 adrenergic receptor (Homo sapiens) (UniProt P07550); experiment: Adrenergic beta2 receptor (ADRB2) small molecule antagonists, cell-based qHTS assay (AID 1963592); further: series mostly up to about 92 µM; nearly all actives have a fitted effect of over 50% in size
# Sequence of Beta-2 adrenergic receptor (Homo sapiens) (P07550 whole entry, looked up): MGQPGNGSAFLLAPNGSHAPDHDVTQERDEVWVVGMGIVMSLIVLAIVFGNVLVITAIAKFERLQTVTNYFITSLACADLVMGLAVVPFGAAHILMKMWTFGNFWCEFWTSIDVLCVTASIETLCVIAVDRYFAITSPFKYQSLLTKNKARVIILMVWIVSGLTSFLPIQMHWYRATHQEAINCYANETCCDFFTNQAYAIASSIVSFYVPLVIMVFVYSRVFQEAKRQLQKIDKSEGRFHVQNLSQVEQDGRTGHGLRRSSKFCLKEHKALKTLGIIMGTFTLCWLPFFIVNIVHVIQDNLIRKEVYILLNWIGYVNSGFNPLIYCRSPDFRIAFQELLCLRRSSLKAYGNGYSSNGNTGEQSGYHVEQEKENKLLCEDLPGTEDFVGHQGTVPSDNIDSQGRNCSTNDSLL
# Summary of the method: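 Cells (CHO, stable ADRB2 overexpression) incubated 18-20hr at 37C; compounds added from DMSO; agonist mix (1nM isoproterenol, 100uM IBMX, 25uM Ro-20-1724) added; 0.5hr RT; d2-cAMP and anti-cAMP-cryptate added; 1hr RT; 665/615 nm read.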
# [14] = target: D(2) dopamine receptor (Homo sapiens) (UniProt P14416); experiment: Dopamine D2 receptor (DRD2) small molecule agonists, cell-based qHTS assay (AID 1963594); further: nearly all actives have a fitted effect of over 35% in size
# Sequence of D(2) dopamine receptor (Homo sapiens) (P14416 whole entry, looked up): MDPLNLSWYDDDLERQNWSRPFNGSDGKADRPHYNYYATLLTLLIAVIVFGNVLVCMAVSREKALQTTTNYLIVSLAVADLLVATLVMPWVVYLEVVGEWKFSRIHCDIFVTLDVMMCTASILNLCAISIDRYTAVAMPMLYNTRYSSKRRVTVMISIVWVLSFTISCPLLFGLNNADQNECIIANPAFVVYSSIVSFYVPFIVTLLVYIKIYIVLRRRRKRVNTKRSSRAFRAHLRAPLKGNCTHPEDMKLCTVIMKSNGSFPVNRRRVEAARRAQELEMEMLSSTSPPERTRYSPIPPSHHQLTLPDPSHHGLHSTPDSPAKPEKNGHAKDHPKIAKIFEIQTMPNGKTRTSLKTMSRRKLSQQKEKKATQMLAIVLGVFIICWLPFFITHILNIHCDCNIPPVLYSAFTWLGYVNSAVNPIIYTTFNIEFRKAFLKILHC
# Summary of the method: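 HEK293 cells stably expressing DRD2 were cultured 24 h at 37 C, then given Ro20-1724 (0.1 mM final) and compounds for 10 min at room temperature. NKH477 (200nM) was then added for 30 min. cAMP was read by HTRF.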
# [15] = target: D(2) dopamine receptor (Homo sapiens) (UniProt P14416); experiment: Dopamine D2 receptor (DRD2) small molecule antagonists, cell-based qHTS assay (AID 1963595; active means well fitted inhibition curve with a large enough effect in the signal ratio in the repeat runs, with a control signal flat; the % refers to the signal ratio; further: potency means the concentration at half of the fitted maximal effect)
# Summary of the method: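 Antagonist mode in DRD2-HEK293 cells: after compound addition with 0.1 mM Ro20-1724, cells received quinpirole (12 nM) and NKH477 (200 nM) for 30 min at room temperature; HTRF cAMP read after 1 h detection.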
# [16] = target: 5-hydroxytryptamine receptor 2A (Homo sapiens) (UniProt P28223); experiment: 5-hydroxytryptamine receptor 2A (HTR2A) small molecule antagonists, cell-based qHTS assay (AID 1963586); further: nearly all actives have a fitted effect of over 45% in size; further: potency means the concentration at half of the fitted maximal effect
# Summary of the method: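 Antagonist-mode intracellular calcium assay: DOI (4 nM) added after 5 min compound pre-incubation at room temperature to dye-loaded HTR2A-CHO cells. Fluorescence followed for 3 min, sampled every second.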
# [17] = p53 small molecule agonists, cell-based qHTS assay with human liver microsomes (AID 1963577);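 further: p53 response element beta-lactamase reporter cells with liver microsomes plus NADPH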
# Summary of the method: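 16 h, 37 C exposure of p53RE-bla cells to compounds with human liver microsomes and NADPH (0.5 mg/mL final each); detection via LiveBLAzer mixture, 2 h dark at room temperature.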
# [18] = p53 small molecule agonists, cell-based qHTS assay with rat liver microsomes (AID 1963578)
# Summary of the method: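 With rat liver microsomes and NADPH present (0.5 mg/mL final each), p53RE-bla cells are treated with compound for 16 h at 37 C. LiveBLAzer detection mixture is then applied for 2 h at room temperature in the dark.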
# [19] = p53 small molecule agonists, cell-based qHTS assay with rat liver microsomes: qHTS cell viability counter screen (AID 1963580); further: nearly all actives have a fitted effect of over 45% in size
# Summary of the method: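 p53RE-bla HCT-116 cells (4,000/well) rested 5 h at 37 C, then given Tox21 compounds in DMSO with rat liver microsomes (0.5 mg/mL final) plus NADPH (0.5 mg/mL final) for 16 h at 37 C. Viability read by CellTiter-Glo luminescence after 30 min at room temperature.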
# [20] = p53 small molecule agonists, cell-based qHTS assay (AID 1963582; active means well fitted activation curve with a large enough effect in the signal ratio in the repeat runs, not every such curve was filed as active; the % refers to the signal ratio)
# Summary of the method: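 p53RE-bla beta-lactamase reporter cells rested 5 h at 37 C/5% CO2, then received compounds in DMSO by pin transfer and were incubated 16 h at 37 C. LiveBLAzer B/G FRET substrate was loaded for 2 h at room temperature before fluorescence reading.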
SMILES,Potency [1],Potency [2],Potency [3],Potency [4],Potency [5],Potency [6],Potency [7],Potency [8],Potency [9],Potency [10],Potency [11],Potency [12],Potency [13],Potency [14],Potency [15],Potency [16],Potency [17],Potency [18],Potency [19],Potency [20]
CNC(=O)O/N=C(\C)C(C)S(C)(=O)=O (configuration not stated),inactive,708 µM (active),inactive,inactive,inactive,316 µM (active),inactive,inactive,inactive,inactive,inactive,inactive,inactive,inactive,inactive,–,–,–,–,–
CCc1ccccc1N,inactive,inactive,inactive,inactive,inactive,inactive,inactive,–,inactive,–,inactive,inactive,inactive,inactive,inactive,inactive,–,–,–,–
O=C(C(Cl)(Cl)Cl)C(Cl)(Cl)Cl,inactive,inactive,inactive,inactive,inactive,inactive,inactive,inactive,inactive,inactive,–,inactive,–,inactive,inactive,inactive,–,–,–,–
C1CCC(C2CCCCC2)CC1,inactive,inactive,inactive,inactive,inactive,inactive,inactive,inactive,inactive,inactive,–,–,inactive,inactive,–,inactive,–,–,–,–
CCCCCCCCCCCCN(C)C,inactive,inactive,inactive,inactive,–,inactive,inactive,inactive,inactive,inactive,inactive,–,inactive,–,inactive,inactive,inactive,inactive,inactive,inactive
O=[N+]([O-])c1ccc(F)c([N+](=O)[O-])c1,27.6 µM (active),inactive,inactive,inactive,inactive,–,inactive,inactive,inactive,inactive,–,–,–,–,–,inactive,–,–,inactive,–
CC(Cc1ccc(O)cc1)NCC(O)c1cc(O)cc(O)c1 (configuration not stated),inactive,inactive,33.8 nM (active),inactive,inactive,–,–,–,inactive,inactive,–,inactive,–,–,5.96 µM (active),–,–,–,–,–
c1ccc2nc(N3CCNCC3)ccc2c1,inactive,inactive,inactive,inactive,inactive,–,–,4.8 nM (active),inactive,–,inactive,inactive,inactive,–,inactive,0.0033 µM (active),–,–,–,–
O=[N+]([O-])c1cccc2c([N+](=O)[O-])cccc12,inactive,61.4 µM (active),inactive,inactive,inactive,–,23.1 µM (active),inactive,inactive,inactive,–,–,inactive,inactive,inactive,inactive,–,–,inactive,–
COC(=O)c1ccccc1S(=O)(=O)NC(=O)Nc1nc(C)cc(C)n1,inactive,inactive,inactive,inactive,inactive,inactive,inactive,inactive,inactive,inactive,inactive,inactive,inactive,inactive,inactive,inactive,–,–,–,–
O=C(O)c1c(Cl)ccc2cc(Cl)cnc12,inactive,inactive,inactive,inactive,inactive,–,inactive,inactive,inactive,inactive,inactive,inactive,inactive,–,inactive,inactive,–,–,inactive,–
O=C(Cc1ccccc1)OCc1ccccc1,inactive,inactive,inactive,inactive,inactive,inactive,–,inactive,inactive,inactive,inactive,inactive,inactive,inactive,inactive,–,–,–,inactive,–
CCCC[N+](CCCC)(CCCC)CCCC,inactive,inactive,inactive,inactive,–,inactive,inactive,inactive,inactive,inactive,–,inactive,inactive,inactive,inactive,inactive,inactive,inactive,inactive,–
CCOP(=S)(OCC)Oc1cc(C)nc(N(CC)CC)n1,inactive,inactive,inactive,inactive,inactive,–,–,inactive,inactive,inactive,–,–,inactive,inactive,inactive,–,–,–,inactive,inactive
Cc1ccccc1OP(=O)(Oc1ccccc1C)Oc1ccccc1C,inactive,48.8 µM (active),inactive,inactive,inactive,–,inactive,inactive,–,inactive,–,inactive,inactive,inactive,–,–,–,–,inactive,–
CCOP(=S)(OCC)SCSP(=S)(OCC)OCC,inactive,68.6 µM (active),inactive,inactive,inactive,–,–,–,–,inactive,–,–,inactive,inactive,inactive,–,–,–,inactive,inactive
CCN[C@@H](C)Cc1cccc(C(F)(F)F)c1,inactive,inactive,inactive,inactive,inactive,inactive,–,–,–,–,inactive,–,–,–,–,–,–,–,inactive,–
NCCc1cc(O)c(O)cc1O,inactive,inactive,inactive,inactive,inactive,–,inactive,–,inactive,–,inactive,inactive,inactive,inactive,–,18.3 µM (active),–,–,inactive,–
N#Cc1c2ccccc2cc2ccccc12,inactive,inactive,inactive,inactive,inactive,–,inactive,inactive,inactive,inactive,–,–,inactive,inactive,–,inactive,–,–,inactive,–
